Screening results deposited in PubChem BioAssay by Broad Institute.
A selection: hits, their analogues and other compounds. The true share with any hit is near 2.4%.
GSIS activator: GLuc luminescence reporter in INS-1E cells, primary screen for activators of glucose-dependent secretion of insulin; INS-1E GLuc reporter insulin secretion, 2-3 h; activation, % at 16.6 µM; 370,000 compounds, 0.61% hits; AID 743287, 2014;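 active = lowest replicate activation of at least 40%, so every replicate reaches that level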;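 also: 0% = median of neutral control wells and 100% = median of IBMX positive control wells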
miR-122 sensor: miR-122 Renilla sensor signal increase in Huh7, primary screen, miR-122 inhibitor project, cell-based, single point, plate reader; Huh7 miR-122 Renilla luciferase sensor, 48 h; neutral wells = 0, positive control = 100; activation (reporter increase), % at 12.5 µM; 340,000 compounds, 0.3% hits; AID 602342, 2012;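 active = mean replicate activation score at least 90 and every replicate individually at or above 90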;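 also: higher luciferase means less miR-122 activity so hits act as miR-122 inhibitors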
Dyrk1A ADPGlo: rat Dyrk1A kinase inhibitors, primary screen, biochemical, single point, plate reader | ADP-Glo luminescence, NFATc1 peptide | inhibition, % at 12.5 µM | 310,000 compounds, 0.43% hits;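 also: plate controls were vehicle with enzyme for no effect and no enzyme for full effect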
Wnt bcat act: Wnt/beta-catenin pathway activators, primary screen, cell-based, plate reader, single point; Wnt/beta-catenin reporter cell assay, activator; activation, % at 9.35 µM; 300,000 compounds, 1.2% hits; in the data active = activation above about 30%, passing the limit was not always enough;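 also: 0% = neutral control wells and 100% = positive control wells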
MITF act: activators of MITF-driven TRPM1 promoter reporter, primary screen, cell-based, SK-MEL-5, luciferase, single point; SK-MEL-5 TRPM1-promoter luciferase, 24 h; % of positive control, neutral wells = 0; 300,000 compounds, 0.75% hits; activation, % at 12.5 µM;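 active = mean activation of at least 80% with every replicate also reaching 80%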;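 also: 0% = neutral control wells and 100% = parthenolide positive control wells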
NSD2 inh: NSD2 histone methyltransferase inhibitors, primary screen, biochemical, AlphaScreen, single concentration, set 2. inhibition, % at 12.5 µM. NSD2 peptide methylation, 120 min. Histone-lysine N-methyltransferase NSD2 (Homo sapiens), O96028. AID 743445, 2014. 310,000 compounds, 0.54% hits
Numbers without * were called inactive; ? = inconclusive; / = no result shown; [ ] = dose if it differs, or a comment. Rule as the data show it, unless noted: active = inhibition above about 50%; inactive = the rest.

SMILES	GSIS activator	miR-122 sensor	Dyrk1A ADPGlo	Wnt bcat act	MITF act	NSD2 inh
CCNC(=O)[C@@H]1[C@@H](CO)[C@@H]2Cn3c(cccc3=O)[C@H]1N2Cc1cc(F)ccc1F	1	/	/	/	/	/
C[C@@H]1CN([C@@H](C)CO)C(=O)c2cc(C#Cc3cccnc3)cnc2O[C@@H]1CN(C)C	14	8[16.7 µM]	/	/	/	/
CC(=O)N(C)C[C@H]1Oc2ncc(C#CC(C)(C)O)cc2C(=O)N([C@H](C)CO)C[C@H]1C	22	-3[16.7 µM]	/	/	/	/
Clc1ccc2nc(CSc3nc4ccccc4o3)cn2c1	/	8	5	58*	/	0
Clc1ccc(/C=N/Nc2ccccn2)cc1	13	0	1	56*	31	-3
C/C(Cl)=C/CSc1nc2c(c(=O)[nH]c(=O)n2C)n1C(C)C	74*	1	-5	-1	/	-2
CCCNC(=O)C[C@H]1CC[C@H]2[C@@H](COc3ccc(NC(=O)c4cccc(OC)c4)cc3C(=O)N2C)O1	-3	-1[16.7 µM]	/	/	/	/
C[C@@H]1CN([C@H](C)CO)C(=O)c2cccc(NC(=O)Nc3ccc(F)cc3)c2O[C@@H]1CN(C)Cc1ccc(C(=O)Nc2ccccc2N)cc1	7	/	/	/	/	/
O=C(/C=C/c1ccco1)Nc1ccc(-c2nc3ccccc3[nH]2)cc1	43	101*	-10	-35	-5	0
O=C(O)/C=C\c1cccc(-n2cnnn2)c1	29	/	4	/	19	-4
C[C@@H]1CCCCO[C@H](CN(C)S(C)(=O)=O)[C@H](C)CN([C@@H](C)CO)C(=O)c2cc(NC(=O)Nc3ccccc3)ccc2O1	2	14[16.7 µM]	/	/	/	/
C[C@H]1CCCCO[C@H](CN(C)C(=O)c2ccncc2)[C@@H](C)CN([C@@H](C)CO)C(=O)c2cc(NS(=O)(=O)c3cccs3)ccc2O1	-2	12[16.7 µM]	/	/	/	/
Cc1ccc(Sc2cnc3ccccc3n2)cc1	/	/	7	/	89*	-6
CN1CCN(c2ccc(NC(=O)c3ccc(Oc4ccccc4)cc3)cc2)CC1	50*	/	5	0	29	7
CC(C)Cc1cc(C(=O)Nc2ccc3c(c2)OCO3)no1	/	1	0	58*	58	/
O=S(=O)(c1ccccc1)N1[C@@H]2CNc3ccccc3[C@@H]2[C@@H]1CO	-3	-7[16.7 µM]	/	/	/	/
C=CCn1cc(/C=N/Nc2nc3ccccc3[nH]2)c2ccccc21	-54	/	7	53*	54	0
COCCn1c(-c2ccc3ccccc3c2)nc2c1c(=O)[nH]c(=O)n2CC(C)C	48*	/	-1	2	-12	-1
COc1cccc(-c2ccc3c(c2)[C@@H]2[C@@H](CCN2C(=O)C2CCOCC2)[C@H](CO)N3)c1	14	-3[16.7 µM]	/	/	/	/
CO[C@@H]1CN(C)C(=O)c2ccc(NC(=O)c3ccccc3)cc2OC[C@@H](C)NC[C@H]1C	11	/	/	/	/	/
Cn1c(=O)c2nc(NCc3ccccc3)cnc2n(C)c1=O	5	-3	/	-2	-1	-2
O=C(O)/C=C\c1cccc(-n2nnnc2SCc2ccccc2F)c1	52*	-2	0	-1	-1	1
Cc1ccc(-c2nnc(SCC(C)C)n2C)cc1	/	/	2	61*	28	0
O=C(COc1ccc(Br)cc1CO)Nc1ccccc1	/	-4	31	31*	/	-2
Cn1c(/C(C#N)=C(\O)c2ccc([N+](=O)[O-])s2)nc2ccccc21	-18	-2	-1	5	12	-1
Cc1ccc(C(=O)N/C(=C/c2ccco2)C(=O)NCc2ccco2)cc1	115*	-1	-7	0	-6	3
COc1cc(C)ccc1OCc1cc(C(=O)N(C)CCCN2CCOCC2)no1	15	-8	4	?	127*	-3
Cc1cc(C)cc(NC(=O)Cc2ccc(-n3cccc3)cc2)c1	54*	5	-2	-5	6	0
